Data from the supplement of paper PMC12636033.
± gives the standard deviation of the averaged measurements. In all, about 33,000 sequences were measured (“E-score (rank enrichment, -0.5 to 0.5)”: median about -0.0028, highest 2% from about 0.23 on). The full list was thinned out, with the highest values kept by preference.

System: 2Sb-muMax20 (muMax20 with two 1,3-bis(methyl)benzene Cys staples, A13C/A17C and Q88C/A92C, C-terminal Lys)
Experiment: PBM 8-mer E-score (E-score (rank enrichment, -0.5 to 0.5)); higher = stronger preferential binding
Description: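 Protein binding microarray (universal PBM chip covering all 10-mers in fixed probe flanks) with chemically synthesized human Max(13-93) bHLH-LZ analogs (not full-length Max) bearing noncanonical residues (hArg, Tha, Aib, Nle at 65) and aromatic Cys staples. Read-out per 8-mer (and its reverse complement): E-score (rank-based enrichment, -0.5 to 0.5) and Z-score of median probe intensity.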

Sequence | PBM 8-mer E-score
TGACACAA | 0.239 ± 0.0028
AGGCGGGC | 0.00216 ± 0.077
TATATATA | 0.326 ± 0.048
AGTGACTG | -0.0977 ± 0.053
CCCCACAC | 0.19 ± 0.13
AGCTTAGC | -0.123 ± 0.011
CAATATGA | 0.159 ± 0.05
CCCGCGAG | 0.015 ± 0.026
TATCATGA | 0.278 ± 0.02
GGTATCTA | 0.0221 ± 0.013
AATGGCGG | -0.0858 ± 0.063
CAAACTGG | -0.0119 ± 0.034
ACGTGATC | 0.187 ± 0.028
TCCCCGAA | 0.0276 ± 0.02
AATATATA | 0.162 ± 0.015
ATGCTTCG | 0.00498 ± 0.0021
ATCCCCAG | 0.0369 ± 0.07
AGTATTAC | 0.236 ± 0.075
ATATAAAT | 0.2095 ± 0.00022
CACACTTA | 0.15 ± 0.045
ATTCCAAT | -0.0251 ± 0.027
CAAGCATC | -0.0457 ± 0.013

Sequence | PBM 8-mer E-score
AATTGGGA | 0.218 ± 0.012
AACGAGAA | 0.238 ± 0.04
CCAGATCG | -0.185 ± 0.061
GGACACAA | 0.238 ± 0.045
GAGACCCA | -0.107 ± 0.056
AGTTGGGA | -0.0331 ± 0.025
GGCTCAAA | -0.232 ± 0.0071
AAACATAG | 0.0193 ± 0.016
ACCCTTGA | -0.145 ± 0.041
GGGTTGTA | 0.0272 ± 0.0033
TAAGTGTA | -0.00771 ± 0.18
ACCTATTC | -0.025 ± 0.024
ATACAGTA | 0.223 ± 0.018
CTTGGGAA | -0.0626 ± 0.05
AACATGGA | -0.00271 ± 0.005
CGCTTGTA | 0.123 ± 0.13
ATTGTCGA | 0.0736 ± 0.034
GTATACAC | 0.0536 ± 0.025
ACTCTGTC | -0.111 ± 0.023
ACGTGTGG | 0.151 ± 0.034
ATAATGTC | 0.238 ± 0.021
AACTTGGG | 0.304 ± 0.015

Sequence | PBM 8-mer E-score
AGAGAAGG | -0.029 ± 0.046
CCCGTGCG | -0.206 ± 0.01
GATTAATC | -0.0411 ± 0.03
AATCATGA | 0.136 ± 0.035
ATTACTAG | -0.0604 ± 0.047
CCGAGAGG | -0.225 ± 0.049
AAGTATAC | 0.236 ± 0.038
GTAATAGA | 0.253 ± 0.0043
CCAGTGGC | -0.0927 ± 0.044
AAAACGTT | 0.189 ± 0.024
ACGTGATA | 0.244 ± 0.05
CCAACCCC | 0.19 ± 0.044
ATCGCTCA | 0.0207 ± 0.008
GACTCTTA | 0.151 ± 0.032
CAAATCCA | 0.0168 ± 0.048
CAGGGGCA | 0.0503 ± 0.027
GCTACTAC | 0.233 ± 0.0041
CCATACCG | 0.0521 ± 0.016
AAAGGAGA | 0.102 ± 0.13
CACTATAA | -0.0514 ± 0.028
ACATATAT | 0.255 ± 0.024
AAACTAGA | 0.08188 ± 0.00023

Sequence | PBM 8-mer E-score
CTGTGCGC | 0.0257 ± 0.14
CTAACTAA | 0.0585 ± 0.065
GAATATTC | 0.166 ± 0.09
AAACTTGC | 0.254 ± 0.025
GGCCCACA | -0.0654 ± 0.04
GAACACCC | -0.145 ± 0.022
CGGCGGGC | -0.184 ± 0.073
ATAGCAAT | 0.234 ± 0.05
CTAAAGCA | 0.097 ± 0.0042
CCATATCA | 0.076 ± 0.055
AAGCCCAA | 0.14 ± 0.085
AGTAGAAA | 0.1174 ± 0.00047
AACTAATA | 0.263 ± 0.029
GTTTCTGA | 0.0103 ± 0.029
GAACTATC | 0.0395 ± 0.014
TAACACAA | 0.232 ± 0.058
ATATAAAA | 0.186 ± 0.049
GACCGACC | -0.162 ± 0.012
ACGTGGTG | 0.316 ± 0.034
AACCGATC | -0.0993 ± 0.0093
